IL-1B inflam inh: qHTS for Inhibitors of Inflammasome Signaling: IL-1-beta AlphaLISA Primary Screen. activity change, % at 57.5 µM. AID 743279, 2014. THP-1 LPS/ATP IL-1B secretion, AlphaLISA, 16 h; hits give low values. hit rate 4.7% among 360,000; in the data active means activity change below about -50%; inconclusive means mostly about -30% to -49%
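THP-1 cells pretreated 1 hr with compounds (up to 57.5 uM final), then stimulated with LPS (250 ng/mL final) plus ATP (1.25 mM final); secreted IL-1B measured by AlphaLISA after 16 hr, decreased signal indicating inhibition.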
TDP1 cell noCPT: qHTS for Inhibitors of human tyrosyl-DNA phosphodiesterase 1 (TDP1): qHTS in cells in absence of CPT | DT40 Tdp1-/- hTDP1 cells, no CPT, ATP luminescence, 48 h | hit rate 15% among 420,000 | Potency, µM (top dose mostly 46.2 µM), most hits filed as inhibitors; further: nearly all actives have a fitted effect of over 55% in size
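Chicken DT40 Tdp1-/- cells complemented with human TDP1, screened without camptothecin (DMSO vehicle only), 400 cells/well. Compounds pin-transferred, cells incubated at 37 °C for at least 48 hr. Growth read as ATP-dependent luminescence (CellTiter-Glo, 30 min at RT).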
TDP1 cell CPT: qHTS for Inhibitors of human tyrosyl-DNA phosphodiesterase 1 (TDP1): qHTS in cells in presence of CPT; chicken DT40 Tdp1-/-;hTDP1 cells + 20 nM CPT, ATP luminescence, 48 h; Potency, µM (titrated, usually from 46.2 µM), most hits filed as inhibitors; hit rate 12% among 420,000; further: nearly all actives have a fitted effect of over 55% in size
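Chicken DT40 Tdp1-/- cells complemented with human TDP1, 400 cells/well, exposed to compounds plus 20 nM camptothecin for at least 48 h at 37 C; viability read as ATP content by CellTiter-Glo luminescence.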
HT1080-NT tox: qHTS for induction of synthetic lethality in tumor cells producing 2HG: qHTS for the HT-1080-NT fibrosarcoma cell line; Potency, µM (titrated, usually from 46.1 µM), actives largely listed as cytotoxic; AID 686970, 2013; HT-1080-NT fibrosarcoma viability, CellTiter-Glo ATP luminescence, 48 h; hit rate 1.6% among 360,000;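 further: NT is the 2HG producing partner of a matched IDH1 knockdown line; nearly all actives have a fitted effect of over 55% in size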
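Toxicity toward the 2HG-producing NT line was scored as %Activity, normalised to DMSO and no-cell wells, from CellTiter-Glo luminescence after 48 hours' treatment.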
HT1080 IDH1KD tx: qHTS for induction of synthetic lethality in tumor cells producing 2HG: qHTS for the HT-1080-IDH1KD cell line; HT-1080 IDH1 knockdown viability, ATP luminescence, 48 h; Potency, µM (titrated, usually from 46.1 µM), most hits filed as cytotoxic; hit rate 2% among 360,000; AID 686971, 2013
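% activity derives from luminescence (CellTiter-Glo), normalised to DMSO and no-cell wells. HT-1080-IDH1KD cells, 750/well, had 48 h compound exposure at 37 °C.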
Hits are given with their value; – = inactive; ? = inconclusive; · = no result shown; [ ] = remark or other dose. This is a sample that favours compounds with a hit; in the whole collection about 19% have one here. Unless noted, the call rests on the fitted dose curve; in most records, active means well fitted curve in the direction sought with a large enough effect; inconclusive means small, poorly fitted or top-dose-only effect, or another doubt; inactive means no such curve, though single readings can be large; an effect the other way counts as inactive or inconclusive.

SMILES	IL-1B inflam inh	TDP1 cell noCPT	TDP1 cell CPT	HT1080-NT tox	HT1080 IDH1KD tx
Cc1ccc(NC(=O)CSCC(=O)N2c3ccccc3CCc3ccccc32)cc1	?	?	–	?	–
CC(C)(C)OC(=O)N1CCC(c2c(C(=O)NCC3CCN(C4CCCC4)C3)cnn2-c2ccccc2)CC1 (centres undefined)	–	–	?	–	–
CC1(C)CC(=O)C2=C(C1)OC1=C(C(=O)CC(C)(C)C1)C2c1ccccc1	–	–	–	–	–
COc1ccc(CCNc2oc(COc3ccccc3)nc2C#N)cc1	–	?	?	–	–
Cc1ccc(-n2nc3c(c2NC(=O)/C=C\c2ccc4c(c2)OCO4)CSC3)c(C)c1	?	–	–	–	–
Cc1cc(C(=O)NCCN2CCN(c3cccc(Cl)c3)CC2)n(-c2ccccc2)n1	–	4.11µM	5.8µM	8.2µM	16.4µM
COCCNC(=O)c1c(NC(=O)Cc2coc3cc(C)ccc23)sc2c1CCCC2	·	?	23µM	·	·
C[C@H](CO)N1C[C@H](C)[C@@H](CN(C)Cc2ccc(C(=O)O)cc2)Oc2ncc(Br)cc2C1=O	–	–	–	–	–
Cc1cc(C)n(C(C)CNS(=O)(=O)c2ccc(C)c(C)c2)n1 (centres undefined)	–	–	–	–	–
Cc1cc(N2CCCC2)ccc1NC(=O)CN1C(=O)NC2(CCCCC2)C1=O	–	–	–	–	–
CCOC(=O)C1CCCN(C(=O)c2cc(S(=O)(=O)N3CCCCC3)ccc2Cl)C1 (centres undefined)	–	20.6µM	20.6µM	–	–
COc1ccc(-c2cc(-c3ccccc3)c(C#N)c(SCC(=O)Nc3ncc(C)s3)n2)cc1	–	?	–	–	–
Cc1cccc(-n2nnnc2SCC(=O)N(CC(C)C)c2c(N)n(CC(C)C)c(=O)[nH]c2=O)c1	–	–	–	–	–
Cc1ccccc1NC(=O)COC(=O)/C=C/c1cn(-c2ccccc2)nc1-c1cccnc1	–	?	–	–	–
CCCC(C)C(=O)Nc1ccc(S(=O)(=O)Nc2nccs2)cc1 (centres undefined)	–	–	–	–	–
CC(=O)/C(C#N)=C1\NC(=O)C(Cc2ccccc2Cl)S1 (centres undefined)	–	?	?	–	3.7µM
O=C(O)c1ccccc1S(=O)(=O)CC(=O)N1CCCCC1	–	–	–	–	–
Fc1cnc(Cl)nc1N1CCN(c2ccccc2)CC1	–	–	–	–	–
CNc1ccc(Br)cc(C(=O)/C=C/c2ccc(Cl)cc2Cl)c1=O	-91	18µM	4.6µM	?	21µM
CCOc1ccc(-n2cc(-c3ccccc3)c3c(N4CCN(c5ccccc5OC)CC4)ncnc32)cc1	·	16µM	12µM	·	·
CC(C)(C)c1ccc(O)c(N=Cc2cc3c(cc2[N+](=O)[O-])OCO3)c1	–	16µM	?	–	–
CCCN(c1ccc(OCC)cc1)S(=O)(=O)c1ccc2c(c1)NC(=O)CO2	–	–	–	–	–
Cc1cccc(N(CC(=O)NCCSCc2ccccc2)S(C)(=O)=O)c1C	–	–	–	–	–
CS(=O)c1nc(-c2ccc(Br)cc2)cc(-c2ccccc2)c1C#N (centres undefined)	-70	2.6µM	1.8µM	5.6µM	3.5µM
COc1cc(/C=C/c2nc(C#N)c(N3CCCCCC3)o2)cc(OC)c1OC	·	16µM	15µM	·	·
SMILES	IL-1B inflam inh	TDP1 cell noCPT	TDP1 cell CPT	HT1080-NT tox	HT1080 IDH1KD tx
CCCN(C(=O)CSc1ccccc1C(=O)O)C1CCS(=O)(=O)C1 (centres undefined)	–	–	–	–	–
O=C(c1ccco1)N1CCC2(CC1)CN(C(c1ccccc1)c1ccccc1)C2	·	14.6µM	?	·	·
O=C(Nc1ccccc1Cl)c1cc(C2CCCCN2C(=O)OCCF)on1 (centres undefined)	–	?	?	–	–
CCc1ccc(NC(=O)C(NS(=O)(=O)c2cccc3nsnc23)c2ccccc2)cc1 (centres undefined)	–	26µM	?	–	–
C=CCC(CC(O)COCCC)C(=O)NNC(=S)Nc1ccccc1 (centres undefined)	–	2.3µM	4.6µM	–	–
Cc1cc(C)cc(NC(=O)c2ccc3c(c2)nnn3C2CCCC2)c1	·	1.5µM	1.3µM	·	·
COc1ccc(-c2nc(-c3cccs3)c(-c3cccs3)[nH]2)cc1O	–	13µM	16µM	–	?
Cc1ccc(S(=O)(=O)CCC(=O)NCCN2C(=O)S/C(=C\c3ccccc3)C2=O)cc1	?	?	?	–	–
O=C1C2C3c4ccccc4C(c4ccccc43)[C@@H]2C(=O)N1c1ccccn1 (some centres undefined)	–	21µM	?	–	–
CSc1ccccc1C(=O)N1CCc2ccc(NC(=O)c3ccccn3)cc2C1	–	11.6µM	13µM	?	?
COc1ccc(/C=C/c2ccc3cccc(O)c3n2)cc1Br	–	5.2µM	5.8µM	–	–
O=C(CSc1nc2ccccc2c(=O)n1-c1ccccc1F)Nc1ccc2c(c1)CCC2	–	?	?	–	–
O=C(Nc1ccc(F)cc1)N(CCCN1CCOCC1)Cc1cc2cc3c(cc2[nH]c1=O)OCCO3	–	?	8.2µM	–	–
CCS(=O)(=O)c1ccc(O)c(NC(=O)CC2(CC(=O)O)CCCC2)c1	–	–	–	–	–
CNc1cccc(-c2cc(OC)c(OC)c(OC)c2)n1	–	?	?	–	–
Cc1cc2nc(-c3ccco3)c(Cc3cccc(Cl)c3)n2c(C)c1Br	–	?	?	29µM	21µM
CCN(Cc1ccccc1)C(=O)COC(=O)c1c(C)nsc1NC	–	21µM	15µM	–	–
COc1ccc(-c2nsc(SCC(=O)Nc3ccc4c(c3)OCO4)n2)cc1	–	?	?	–	?
O=C(O)c1cccc(S(=O)(=O)N2CCc3ccccc3C2)c1	–	–	–	–	–
Nc1c(N(CCC2=CCCCC2)C(=O)CCCOc2ccccc2)c(=O)[nH]c(=O)n1Cc1ccccc1	–	–	–	–	–
COc1ccccc1N1CC(C(=O)Nc2ccccc2N2CCCC2)CC1=O (centres undefined)	–	–	–	–	–
Nc1cc(S(=O)(=O)N2CCCCC2)ccc1N1CCOCC1	–	?	–	–	–
Cc1ccc2c(CC(=O)Nc3cccc(C(F)(F)F)c3)coc2c1	·	?	16µM	·	·
COc1cccc(/C=N/NC(=S)NC2CC3CC2C2C=CCC32)c1O (centres undefined)	·	29µM	?	–	–
CC1CN(CCOc2cccc(Oc3ccccc3)c2)CC(C)O1 (centres undefined)	–	?	?	–	–

Compound activity (PubChem BioAssay)
